Biological target: T1, EHF (Homo sapiens, UniProt Q9NZC4 1-300)
T1 sequence: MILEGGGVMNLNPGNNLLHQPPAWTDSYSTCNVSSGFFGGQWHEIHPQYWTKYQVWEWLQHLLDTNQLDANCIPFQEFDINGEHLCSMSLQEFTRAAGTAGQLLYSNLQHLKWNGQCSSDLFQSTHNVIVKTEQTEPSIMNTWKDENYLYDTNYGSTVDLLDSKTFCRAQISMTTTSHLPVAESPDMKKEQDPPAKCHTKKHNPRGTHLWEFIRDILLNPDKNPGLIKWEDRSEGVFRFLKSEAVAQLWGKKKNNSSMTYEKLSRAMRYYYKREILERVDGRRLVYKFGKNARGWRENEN
Assay: DAPPL (digital affinity profiling via proximity ligation, sequencing); 10 mM Tris-HCl pH 7.5, 50 mM NaCl, 1 mM DTT, 4% glycerol, room temperature, 30 min; GST-TFs on glutathione beads, 16-mer random dsDNA library, 0.1% formaldehyde crosslink after washing; high values mean tight binding
Settings: protein: recombinant; tags: N-terminal GST; dsDNA, one strand shown
In short: (§1)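 A tag-only sample was pooled with DNA-barcoded human transcription factors that had been expressed in yeast as GST fusions and captured on glutathione beads. The pools were incubated for 30 min at room temperature with 200 nmole of a random double-stranded 16-mer DNA library in Tris/NaCl/DTT/glycerol buffer, then washed, crosslinked with 0.1% formaldehyde, proximity-ligated (BsaI/T4 ligase, 1 h, 37 °C), PCR-amplified and sequenced on an Illumina NextSeq500. Binding signal is each hexamer's read frequency for a factor divided by its frequency for the tag-only sample.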

| Sequence | binding signal |
| --- | --- |
| GCGAAG | 1 fold enrichment (6-mer frequency, TF over GST control) |
| AGCGAA | 1.06 fold enrichment (6-mer frequency, TF over GST control) |
| CTAGAC | 1.01 fold enrichment (6-mer frequency, TF over GST control) |

Biological target: SPIB (Homo sapiens, UniProt Q01892 1-262)
Assay: as above
Settings: protein: recombinant; tags: N-terminal GST; dsDNA, one strand shown
In short: as §1

Chain of SPIB (Q01892 whole entry): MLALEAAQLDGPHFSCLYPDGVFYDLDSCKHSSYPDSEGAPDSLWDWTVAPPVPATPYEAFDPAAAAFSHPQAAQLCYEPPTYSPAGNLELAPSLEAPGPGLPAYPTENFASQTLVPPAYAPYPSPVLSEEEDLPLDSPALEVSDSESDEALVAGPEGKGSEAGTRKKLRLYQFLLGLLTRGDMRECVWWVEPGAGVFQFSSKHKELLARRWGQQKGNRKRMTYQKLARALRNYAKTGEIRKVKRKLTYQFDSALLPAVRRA

| Sequence | binding signal |
| --- | --- |
| TTCGTG | 1.04 fold enrichment (6-mer frequency, TF over GST control) |
| TGCGAG | 1.03 fold enrichment (6-mer frequency, TF over GST control) |
| GAATCA | 1.03 fold enrichment (6-mer frequency, TF over GST control) |

Biological target: T2, ELK3 (Homo sapiens, UniProt P41970 1-407)
T2 sequence: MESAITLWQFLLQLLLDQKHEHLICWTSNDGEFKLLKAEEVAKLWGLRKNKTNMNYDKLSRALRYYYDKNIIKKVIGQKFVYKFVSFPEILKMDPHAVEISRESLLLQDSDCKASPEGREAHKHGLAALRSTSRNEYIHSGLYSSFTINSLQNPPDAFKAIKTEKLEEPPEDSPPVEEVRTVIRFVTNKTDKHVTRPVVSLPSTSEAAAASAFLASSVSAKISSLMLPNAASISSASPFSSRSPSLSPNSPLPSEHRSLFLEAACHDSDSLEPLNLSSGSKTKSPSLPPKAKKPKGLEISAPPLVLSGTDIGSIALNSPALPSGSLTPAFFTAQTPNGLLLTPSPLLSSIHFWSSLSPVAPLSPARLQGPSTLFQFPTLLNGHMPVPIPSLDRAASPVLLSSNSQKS
Assay: as above
Settings: protein: recombinant; tags: N-terminal GST; dsDNA, one strand shown
In short: as §1

| Sequence | binding signal |
| --- | --- |
| GGAAAG | 1 fold enrichment (6-mer frequency, TF over GST control) |
| GTGGAT | 1.04 fold enrichment (6-mer frequency, TF over GST control) |
| GATAAG | 1.02 fold enrichment (6-mer frequency, TF over GST control) |
| CAAAGA | 1.03 fold enrichment (6-mer frequency, TF over GST control) |

Biological target: HSF1 (Homo sapiens, UniProt Q00613 1-529)
Assay: as above
Settings: protein: recombinant; tags: N-terminal GST; chain copies: 3; dsDNA, one strand shown
In short: as §1

Chain of HSF1 (Q00613 whole entry): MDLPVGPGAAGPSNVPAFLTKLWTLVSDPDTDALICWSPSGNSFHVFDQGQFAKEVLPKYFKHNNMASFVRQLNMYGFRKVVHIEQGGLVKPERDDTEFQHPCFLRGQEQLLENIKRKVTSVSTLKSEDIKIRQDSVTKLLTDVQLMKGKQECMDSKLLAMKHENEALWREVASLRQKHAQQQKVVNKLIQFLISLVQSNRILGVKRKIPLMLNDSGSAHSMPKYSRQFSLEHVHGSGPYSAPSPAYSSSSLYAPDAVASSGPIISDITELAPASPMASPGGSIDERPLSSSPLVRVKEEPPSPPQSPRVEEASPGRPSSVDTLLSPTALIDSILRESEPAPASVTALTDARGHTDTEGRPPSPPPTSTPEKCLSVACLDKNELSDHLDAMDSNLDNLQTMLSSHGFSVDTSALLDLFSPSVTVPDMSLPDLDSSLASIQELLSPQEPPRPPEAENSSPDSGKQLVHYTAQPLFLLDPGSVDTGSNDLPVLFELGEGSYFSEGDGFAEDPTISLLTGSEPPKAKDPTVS

| Sequence | binding signal |
| --- | --- |
| GGAATA | 1.44 fold enrichment (6-mer frequency, TF over GST control) |
| AGGATC | 1.08 fold enrichment (6-mer frequency, TF over GST control) |
| GGATTC | 1.13 fold enrichment (6-mer frequency, TF over GST control) |
| CAGAAC | 1.62 fold enrichment (6-mer frequency, TF over GST control) |
| TTCGTG | 1.1 fold enrichment (6-mer frequency, TF over GST control) |
| TTCGGG | 1.58 fold enrichment (6-mer frequency, TF over GST control) |
| GGGATT | 1.75 fold enrichment (6-mer frequency, TF over GST control) |
| GGATCA | 1.1 fold enrichment (6-mer frequency, TF over GST control) |
| CCAAGA | 1.03 fold enrichment (6-mer frequency, TF over GST control) |
| GATTAG | 2.22 fold enrichment (6-mer frequency, TF over GST control) |
| GCGAAC | 1.03 fold enrichment (6-mer frequency, TF over GST control) |
| AGGATT | 1.78 fold enrichment (6-mer frequency, TF over GST control) |
| GCGAAG | 1.15 fold enrichment (6-mer frequency, TF over GST control) |
| GGAAAG | 1.29 fold enrichment (6-mer frequency, TF over GST control) |
| AGACTA | 1.06 fold enrichment (6-mer frequency, TF over GST control) |
| AGCGAA | 1.02 fold enrichment (6-mer frequency, TF over GST control) |
| TAGAGA | 1.3 fold enrichment (6-mer frequency, TF over GST control) |

| Sequence | binding signal |
| --- | --- |
| CGAGAA | 3.31 fold enrichment (6-mer frequency, TF over GST control) |
| CAGAAA | 1.99 fold enrichment (6-mer frequency, TF over GST control) |
| ATCCAG | 1.53 fold enrichment (6-mer frequency, TF over GST control) |
| GAAAGT | 1.26 fold enrichment (6-mer frequency, TF over GST control) |
| GGATTA | 3.05 fold enrichment (6-mer frequency, TF over GST control) |
| GAGATT | 1.25 fold enrichment (6-mer frequency, TF over GST control) |
| GTGGAT | 1.01 fold enrichment (6-mer frequency, TF over GST control) |
| TAAGAC | 1.22 fold enrichment (6-mer frequency, TF over GST control) |
| GATAAG | 1.29 fold enrichment (6-mer frequency, TF over GST control) |
| GAAGAT | 1.24 fold enrichment (6-mer frequency, TF over GST control) |
| CTAGAC | 1.59 fold enrichment (6-mer frequency, TF over GST control) |
| GACTAA | 1.13 fold enrichment (6-mer frequency, TF over GST control) |
| AGAGAT | 1.16 fold enrichment (6-mer frequency, TF over GST control) |
| CAAAGA | 1.1 fold enrichment (6-mer frequency, TF over GST control) |
| AGAATC | 1.74 fold enrichment (6-mer frequency, TF over GST control) |
| TGCGAG | 1.15 fold enrichment (6-mer frequency, TF over GST control) |
| GAATCA | 1.06 fold enrichment (6-mer frequency, TF over GST control) |

Reference: PMC7862700, “An all-to-all approach to the identification of sequence-specific readers for epigenetic DNA modifications on cytosine”
